Results from PubChem BioAssay (NCATS).
Results filed as inconclusive are left out. The source made the active and inactive calls. Calls follow the shape of the dose curve; as a rule, active = well fitted cell-killing curve with a large enough effect; inconclusive = small, poorly fitted or top-dose-only effect, or effect the other way; inactive = flat fitted curve, though single readings scatter.

Key:
Assay in all cases: Primary qHTS to identify gynecologic anti-cancer compounds using libraries of approved drugs and bioactive compounds (AID 1345084); also: nearly all actives have a fitted effect of over 55% in size
Settings in all cases: Gynecologic cancer cell panel viability, ATPlite luminescence, 48 h; series mostly up to 57.5 µM
OV90 = test system: OV90
Method in brief: (§1)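 Cells, 1,000 per well, plated 16 h, then exposed 48 h at 37 C to compounds. Viability by ATPlite luminescence after 15 min at room temperature.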

PA-1 = test system: PA-1
Method in brief: as §1

Tov-21-G = test system: Tov-21-G
Method in brief: as §1

Tov112D = test system: Tov112D
Method in brief: as §1
% is scaled to controls: 0 for no effect and ±100 for the full control effect.

COc1cc(/C=C/C(=O)OCC2OC(OC3(CO)OC(CO)C(O)C3O)C(O)C(O)C2O)ccc1O (stereo not drawn)
inactive: Potency (OV90) | Potency (PA-1) | Potency (Tov-21-G) | Potency (Tov112D)

C/C=C/C=C/[C@@H]1O[C@](O)([C@H](CC)C(=O)NC/C=C/C=C(\C)[C@@H](OC)[C@@H](C)[C@@H]2O[C@H](/C=C/C=C/C=C(\C)C(=O)c3c(O)ccn(C)c3=O)[C@H](O)[C@@H]2O)[C@H](O)[C@H](O)C1(C)C
inactive: activity change, negative = cytotoxicity (OV90) -4.64% [at 11.6 µM] | activity change, negative = cytotoxicity (PA-1) -1.69% [at 11.6 µM] | activity change, negative = cytotoxicity (Tov-21-G) -0.814% [at 11.6 µM] | activity change, negative = cytotoxicity (Tov112D) -0.13% [at 11.6 µM]

O=C(O)c1ccnc2cc(-c3nc4ccccc4n3CCN3CCCCC3)sc12
inactive: Potency (OV90) | Potency (PA-1) | Potency (Tov-21-G) | Potency (Tov112D)

COC(=O)C1=CO[C@@H](O[C@@H]2O[C@H](CO)[C@@H](O)[C@H](O)[C@H]2O)[C@@H]2C(C)CC(=O)[C@]12O (stereo partly drawn)
inactive: Potency (OV90) | Potency (PA-1) | Potency (Tov-21-G) | Potency (Tov112D)

C#CCCCn1cc(-c2cccc3c2N[C@@H](C)CC(=O)N3)cn1
inactive: Potency (OV90) | Potency (PA-1) | Potency (Tov-21-G) | Potency (Tov112D)

O=C(COCC(=O)N1CCN(C(c2ccccc2)c2ccccc2)CC1)Nc1ccc(Cl)cc1C(=O)O
inactive: Potency (OV90) | Potency (PA-1) | Potency (Tov-21-G) | Potency (Tov112D)

C=CC(C)(CC/C=C(\C)C(=O)OC)OC1OC(COC(=O)CC(C)(O)CC(=O)O)C(O)C(O)C1O (stereo not drawn)
inactive: Potency (OV90) | Potency (PA-1) | Potency (Tov-21-G) | Potency (Tov112D)

CC1(C)CCCC2(C)c3c4c(c(=O)oc(=O)c3=CCC12)=CCC1C(C)(C)CCCC41C (stereo not drawn)
inactive: Potency (OV90) | Potency (PA-1) | Potency (Tov-21-G) | Potency (Tov112D)

C[C@@H]1[C@H]2[C@H](O[C@@H]3O[C@H](CO)[C@@H](O)[C@H](O)[C@H]3O)OC=C(C(=O)O)[C@H]2C[C@@H]1OC(=O)/C=C/c1ccc(O)cc1
inactive: Potency (OV90) | Potency (PA-1) | Potency (Tov-21-G) | Potency (Tov112D)

C=CC1(C)C=C2CC[C@H]3[C@@](C)(C(=O)O)CCC[C@]3(C)C2CC1 (stereo partly drawn)
inactive: Potency (OV90) | Potency (PA-1) | Potency (Tov-21-G) | Potency (Tov112D)

COc1ccc(C2(O)c3c(ccc4c3OC(C)(CCC=C(C)C)C=C4)NC(=O)C2OC)cc1 (stereo not drawn)
inactive: Potency (OV90) | Potency (PA-1) | Potency (Tov-21-G) | Potency (Tov112D)

CCCCC(=O)N1c2ccccc2NC2=C(C(=O)CCC2)C1c1ccccc1Cl (stereo not drawn)
inactive: Potency (OV90) | Potency (PA-1) | Potency (Tov-21-G) | Potency (Tov112D)

C=C1Cc2c(Cl)cc3[nH]c4c5c3c2[C@@]2(O)[C@@H]1C[C@@H]2C(C)(C)O[C@H]5C1CC[C@@]2(O)[C@@]35O[C@@H]3[C@H]3OC(C)(C)[C@H]3O[C@H]5CC[C@]2(C)[C@@]41C (stereo partly drawn)
inactive: Potency (OV90) | Potency (PA-1) | Potency (Tov-21-G) | Potency (Tov112D)

O=C(OC(C(F)(F)F)C(F)(F)F)N1CCN(Cc2cccc(Oc3ccccc3)c2)CC1
inactive: Potency (OV90) | Potency (PA-1) | Potency (Tov-21-G) | Potency (Tov112D)

C[C@@H]1C(=O)O[C@H]2[C@H]1CC[C@@]1(C)C(=O)C=C[C@@](C)(O)[C@H]21
inactive: Potency (OV90) | Potency (PA-1) | Potency (Tov-21-G) | Potency (Tov112D)

Cc1ccc(COC(=O)N2CC[C@@H](CNc3ncccn3)[C@@H](F)C2)cc1
inactive: Potency (OV90) | Potency (PA-1) | Potency (Tov-21-G) | Potency (Tov112D)

NC(=O)c1ccc(F)c2c1C[C@@H](N(C1CCC1)C1CCC1)CO2
inactive: Potency (OV90) | Potency (PA-1) | Potency (Tov-21-G) | Potency (Tov112D)

COc1c2c(c(C)c3c1C(=O)OC3)OC1(C)CC(O)C34OC(OC)(CC(O)C3(C)C1C2)OC4(C)C (stereo not drawn)
inactive: Potency (OV90) | Potency (PA-1) | Potency (Tov-21-G) | Potency (Tov112D)

OC[C@H]1O[C@@H](Oc2cc(O)cc(-c3cc4ccc(O[C@@H]5O[C@H](CO)[C@@H](O)[C@H](O)[C@H]5O)cc4o3)c2)[C@H](O)[C@@H](O)[C@@H]1O
inactive: Potency (OV90) | Potency (PA-1) | Potency (Tov-21-G) | Potency (Tov112D)

C/C=C(/C)C(=O)OC1C(OC(C)=O)C23C(O)OC4(CCC5C6(C)CCC(OC7OC(C(=O)O)C(O)C(OC8OC(CO)C(O)C(O)C8OC8OC(C)C(O)C(O)C8OC8OCC(O)C(O)C8O)C7OC7OC(CO)C(O)C(O)C7O)C(C)(C)C6CCC5(C)C4(C)CC2OC(C)=O)C3CC1(C)C (stereo not drawn)
inactive: activity change, negative = cytotoxicity (OV90) 3.74% [at 6.55 µM] | activity change, negative = cytotoxicity (PA-1) -0.0173% [at 6.55 µM] | activity change, negative = cytotoxicity (Tov-21-G) -4.78% [at 6.55 µM] | activity change, negative = cytotoxicity (Tov112D) 1.18% [at 6.55 µM]

O=[N+]([O-])c1cc(Cl)ccc1S(=O)(=O)N1CCN(Cc2ccccc2)CC1
inactive: Potency (OV90) | Potency (PA-1) | Potency (Tov-21-G) | Potency (Tov112D)

C[C@]12CC/C(=N\OCC(=O)O)C=C1CC[C@@H]1[C@@H]2[C@@H](O)C[C@@]2(C)[C@H]1CC[C@]2(O)C(=O)CO
inactive: Potency (OV90) | Potency (PA-1) | Potency (Tov-21-G) | Potency (Tov112D)
